Screening results: PubChem, several laboratories
The full list was thinned out, with hits kept by preference.
TcdB GH inh – inhibitors of Clostridioides difficile toxin B glycohydrolase. TcdB glycohydrolase enzymatic assay, plate reader. inhibition, % at 9.99 µM. 350,000 tested, 0.24% active; in the data active = inhibition above about 10%
Bead autofluor – counter-screen for toxin protease inhibitors: compound fluorescence. compound autofluorescence counterscreen, microsphere flow cytometry; active compounds read high. fluorescence intensity (no concentration beside the values). 360,000 tested, 3.1% active. AID 624483; in the data active = fluorescence intensity above about 16000; inconclusive = no clear call, values can overlap the other calls
BoNT F protease – inhibitors of Botulinum neurotoxin F light chain protease; Multiplex microsphere protease cleavage assay, flow cytometry; inhibition, % at 10 µM; 360,000 tested, 0.22% active; in the data active = inhibition above about 35%, passing the limit was not always enough; inconclusive = no clear call, values can overlap the other calls; also: plate controls were buffer without enzyme for full effect and enzyme alone for no effect
Anthrax LF inh2 – anthrax lethal factor protease inhibition | P15917 | multiplex microsphere protease cleavage assay, LF | inhibition, % at 10 µM | 360,000 tested, 0.12% active; also: plate controls were buffer without enzyme for full effect and enzyme alone for no effect
BoNT-A LC inh2 – blocks Botulinum neurotoxin A light chain protease | multiplex microsphere protease substrate cleavage, flow cytometry | inhibition, % at 10 µM | 360,000 tested, 0.17% active | AID 588499; also: plate controls were buffer without enzyme for full effect and enzyme alone for no effect
Active calls of the source: *; ? = inconclusive; nt = no result shown. Rule as the data show it, unless noted: active = inhibition above about 30%; inconclusive = no clear call, values can overlap the other calls; inactive = below that.

SMILES	TcdB GH inh	Bead autofluor	BoNT F protease	Anthrax LF inh2	BoNT-A LC inh2
COc1ccc(N2C(=O)CSC23CCCCC3)cc1	nt	21829*	0	-8	-1
O=C(C[C@@H]1C[C@H]2c3cc(NC(=O)C4CCC4)ccc3O[C@H]2[C@H](CO)O1)NC1CCCCC1	-1	nt	nt	nt	nt
O=C(CN1CCCCC1)N1c2ccccc2CCc2ccccc21	nt	3047	4	3	-1
CC(C)Cn1c(NCCO)nc2ccccc21	nt	19740*	0	-1	1
COc1nc(-c2ccccc2)cc(-c2ccc(OC)c(OC)c2)n1	nt	19447*	-2	-1	0
C[C@H](CO)N1C[C@H](C)[C@H](CN(C)C(=O)Nc2cccc3ccccc23)Oc2c(NS(=O)(=O)c3ccc(Cl)cc3)cccc2C1=O	-1	nt	nt	nt	nt
CCOC(=O)C(=N/O)/C(C)=N/NC(C)=O	0	4605	46*	-5	4
CC(C)C(=O)Nc1ccc(C(=O)c2ccccc2)cc1	nt	19934*	0	0	-1
CCOC(=O)c1cnn(-c2ccccc2)c1NC(=O)c1cccs1	0	7163	-2	3	0
COc1cc(N2CCCC2)c(OC)cc1/C=C(/C#N)c1ccc(F)cc1	nt	7730	35*	-6	1
Cc1ccccc1NC(=O)CSCCO	nt	22229*	3	0	2
CS(=O)(=O)Nc1ccc(N2CCCCC2)c(Cl)c1	nt	23555*	-1	0	0
C[C@@H]1CN([C@H](C)CO)C(=O)c2ccccc2-c2ccccc2CO[C@H]1CN(C)S(=O)(=O)c1ccc(C#N)cc1	0	nt	nt	nt	nt
CCCN(CCC)S(=O)(=O)c1ccc(C(=O)N2CCCc3ccccc32)cc1	nt	22837*	0	-2	0
NC(=O)c1ccsc1NC(=O)C1CCCN1S(=O)(=O)c1ccc(Cl)cc1 (stereo unspecified)	nt	20384*	0	-1	0
COC(=O)c1ccccc1NC(=O)CSc1[nH]c(=O)cc(C)c1C#N	-1	4483	2	-2	0
O=C1/C(=C\c2ccc(-c3ccccc3Cl)o2)SC(=S)N1CC1CCCO1 (stereo unspecified)	nt	4106	-46	59*	189*
C[C@H]1CN([C@@H](C)CO)S(=O)(=O)c2ccc(C#CC3(O)CCCC3)cc2O[C@@H]1CN(C)C(=O)c1ccncc1	1	nt	nt	nt	nt
O=C(O)C(c1ccccc1)N1C(=O)/C(=C\c2ccc(-c3ccccc3Cl)o2)SC1=S (stereo unspecified)	-1	3117	9	18	41*
Cn1c(-c2cccc(Br)c2)cnc1NCc1cccnc1	nt	23394*	-4	-2	-2
O=C(C[C@@H]1CC[C@@H]2[C@H](COC[C@H](O)CN2S(=O)(=O)c2ccccc2)O1)N[C@@H]1CCN(Cc2ccccc2)C1	0	nt	nt	nt	nt
Cc1ccsc1CNn1cnnc1SCc1ccc(Cl)cc1	nt	23748*	-7	0	-4
O=C(CCN1CCCCC1)NCC[C@@H]1CC[C@@H](NS(=O)(=O)c2cccc(F)c2)[C@@H](CO)O1	0	nt	nt	nt	nt
CC(C)NC(=O)N(C)C[C@@H]1Oc2ccc(NC(=O)CCN3CCOCC3)cc2C(=O)N([C@H](C)CO)C[C@@H]1C	0	nt	nt	nt	nt
O=C(C1CCOCC1)N1[C@@H](CO)[C@@H](c2ccccc2)C12CN(Cc1cccc(Cl)c1)C2	0	nt	nt	nt	nt
SMILES	TcdB GH inh	Bead autofluor	BoNT F protease	Anthrax LF inh2	BoNT-A LC inh2
CCOC(=O)c1sc(N)c(C#N)c1COC(=O)CNC(=O)c1cc(OC)c(OC)c(OC)c1	nt	16372*	-5	-5	0
O=C(NC12CC3CC(CC(C3)C1)C2)c1cncc(O)c1	nt	20010*	-1	0	1
COc1ccc(C(=O)C[N+]2(C)CCOCC2)cc1	1	3259	46*	-52	-5
Cc1ccc(NC(=O)CNc2ccc(OC(C)C)cc2)c(C)c1	nt	19175*	-20	-8	3
CCOC(=O)c1ccc(NC(=O)CN2C(=O)CNC2=O)cc1	nt	23272*	-3	0	-3
O=S(=O)(N/N=C/c1cn(Cc2ccccc2)c2ccccc12)c1ccccc1	nt	22504*	5	-2	2
Cc1noc(C)c1S(=O)(=O)N(C)C[C@@H]1Oc2ccc(NS(=O)(=O)c3cccs3)cc2CC(=O)N([C@@H](C)CO)C[C@H]1C	0	nt	nt	nt	nt
Oc1ccc(/C=N\Nc2cc(N3CCOCC3)nc(N3CCOCC3)n2)c(O)c1	-3	10673	-12	-2	-1
C[C@@H]1CN([C@@H](C)CO)S(=O)(=O)c2ccc(/C=C/c3ccccc3)cc2O[C@H]1CN(C)C(=O)NC1CCCC1	-1	nt	nt	nt	nt
FC(F)(F)/C(=N\P(=S)(N1CCOCC1)N1CCOCC1)N1CCOCC1	2	17852*	13	-9	?
O=C1CC(c2ccccc2)CC(O)=C1C=NC1CCCCC1 (stereo unspecified)	nt	23531*	-2	0	-3
CNc1c([N+](=O)[O-])cnn1-c1ccc(C)cc1	nt	23938*	-1	-7	-1
c1ccc(-c2cn3ccccc3n2)cc1	-1	2971	-5	-5	-1
CCOc1ccc(N=C/C=C/c2ccccc2)c(O)c1	1	3275	-72	0	35*
CCCc1ccc(Oc2cc(C)nc(N3CCOCC3)n2)cc1	nt	2445	4	-3	0
CCOC(=O)N1CCN(C(=O)c2ccc3c(=O)n(Cc4ccc(Cl)cc4)c(=S)[nH]c3c2)CC1	nt	19158*	-1	-2	1
CCc1ccc(-c2cn(-c3nc(C)cc(C)n3)c(=N)o2)cc1	nt	23477*	-3	-2	-1
COc1cc2c(cc1NS(=O)(=O)N1CCCCC1)oc1ccccc12	nt	23461*	-5	-6	-4
Cc1ccc2c(c1)N(Cc1cccc(F)c1)C(=O)C(C)O2 (stereo unspecified)	-1	3691	-10	5	2
O=c1oc2ccccc2cc1-c1csc(Cc2nc(-c3ccc(Cl)cc3)cs2)n1	nt	2174	-2	0	1
CC1Cc2ccccc2N1C(=O)Cc1cccs1 (stereo unspecified)	1	17722*	-8	-3	-7
COCn1c(-c2cccc(Br)c2)nc2ccccc21	nt	19656*	0	-5	?
COCC(=O)N(C)C[C@H]1Oc2cc(-c3ccc(OC)cc3)ccc2S(=O)(=O)N([C@H](C)CO)C[C@@H]1C	1	nt	nt	nt	nt
Cc1nnc(NC(=O)CSc2ncnc3scc(-c4ccccc4)c23)s1	nt	21836*	4	-2	?
O=C(NCCc1ccccc1)C1CCN(c2nc3ccccc3o2)CC1	1	12206	-24	-2	-2
SMILES	TcdB GH inh	Bead autofluor	BoNT F protease	Anthrax LF inh2	BoNT-A LC inh2
COC(=O)c1sc(NC(=O)c2cc(-c3ccccc3)nc3ccccc23)c(C#N)c1C	nt	2786	0	0	0
COc1ccc(NC(=O)N2CCCC(c3nc(-c4ccc(OC)cc4)no3)C2)cc1 (stereo unspecified)	1	2742	-1	-1	0
C[C@@H]1CN([C@@H](C)CO)C(=O)c2cc(NC(=O)C3CC3)ccc2O[C@@H]1CN(C)Cc1ccc(C(F)(F)F)cc1	-2	nt	nt	nt	nt
CC(C)NC(=O)N(C)C[C@H]1Oc2ccc(NS(C)(=O)=O)cc2C(=O)N([C@H](C)CO)C[C@H]1C	-2	nt	nt	nt	nt
Cc1noc(C)c1S(=O)(=O)N(C)C[C@H]1OCCCC[C@@H](C)Oc2ccc(NS(=O)(=O)c3ccccc3)cc2C(=O)N([C@H](C)CO)C[C@@H]1C	0	nt	nt	nt	nt
CCNC(=O)C[C@@H]1CC[C@@H]2[C@H](COc3ccc(NC(=O)Nc4ccc(C)cc4)cc3C(=O)N2C)O1	2	nt	nt	nt	nt
Cc1nnc(NC(=O)CSc2nc3c(c(=O)n(C)c(=O)n3C)n2C(C)C)s1	1	4381	4	-1	1
